# Measured values: PubChem BioAssay AID489038 (National Center for Advancing Translational Sciences (NCATS), 2010)
# Records with an inconclusive call do not appear. Unmarked numbers belong to inactive results. Calls of active or inactive are those of the source. Calls come from the whole dose curve; as a rule, active = well fitted inhibition curve with a large enough effect; inconclusive = small, poorly fitted or top-dose-only effect, or effect the other way; inactive = no such curve, though single readings can be large or run the other way.
# Assay: DHR3 selectivity assay for inhibitors of ROR gamma transcriptional activity
# Conditions: Drosophila S2 Gal4-DHR3 UAS-luciferase, 20 h; series mostly up to 92.2 µM; activity change, negative = inhibition: at the top concentration
# Excerpt: NIH Molecular Libraries Probe Production Network [MLPCN] NIH Chemical Genomics Center [NCGC] MLPCN Grant: R03 DA026211-01 Assay Provider: Dan Littman, New York University Assay Overview: The retinoic acid-related orphan receptor (ROR) gamma is a transcription factor that has a central role in the differentiation of Th17 cells, a subset of T helper cells that secrete the inflammatory cytokines IL-17A, IL-17F, and IL-22. Th17 cells have been implicated in graft versus host disease, autoimmune disease and asthma. RORgamma is induced in naive T helper cells in the presence of TGF-beta combined with IL-6, IL-21, or IL-23, and thereafter directs the expression of the Th17 lineage cytokines. To identify […] inhibitors, a Drosophila Schneider cell line was stably transfected with two vectors: a gene expressing a fusion of the Gal4 DNA binding domain and the transactivation domain of the Drosophila Hormone Receptor 3 (DHR3), under the control of the metallothionine promoter and a Photinus luciferase reporter regulated by the Gal4 binding site enhancer, UAS. […] Small molecule inhibitors that inhibit components common to the RORgamma and DHR3 assays, such as proteins that interact with general nuclear hormone receptors, will be active in both assays and thus scored as nonselective.
# Assay Protocol Summary: For screening, 600 cells in 4 uL/well were dispensed into white solid 1536-well plates (Grenier) using a solenoid-based dispenser. Following transfer of 23 nL compound or DMSO vehicle by a pin tool, the plates were incubated 1 hr at ambient temperature, and 1 uL/well copper sulfate (700 uM final concentration) was added. The plates were centrifuged 15 s at 1000 RPM and incubated 20 hr at ambient temperature. After addition of 1.5 uL Photinus luciferase detection reagent, the plates were incubated 10 min at ambient temperature and then read by an ViewLux (Perkin Elmer) to detect luminescence.
# % is set by controls: 0 for no effect and ±100 for the full control effect; potency is the fitted concentration of half-maximal effect.
Compound,"activity change, negative = inhibition [%]",Potency
Cc1cccc(C(CC(=O)NCCc2ccccc2)c2ccccc2)c1O (configuration not stated),21.2,–
CC1CCCN(C(=O)CC(c2ccc3c(c2)OCO3)c2ccc(O)cc2O)C1 (configuration not stated),18.5,–
Cc1cccc(-c2nc3cc(NC(=O)C4CCCO4)ccc3o2)c1 (configuration not stated),–,2290 nM (active)
COc1cc(O)c(C(CC(=O)N2CCCC(C(C)C)C2)c2ccc3c(c2)OCO3)c(OC)c1 (configuration not stated),-23,–
COc1cc(O)c(C(CC(=O)N2CCCC(C)C2)c2cccc3ccccc23)c(OC)c1 (configuration not stated),12.5,–
COc1cc(O)c(C(CC(=O)N2CCCC(C)C2)c2ccc(-c3ccccc3)cc2)c(OC)c1 (configuration not stated),-2.77,–
COc1cc(O)c(C(CC(=O)NC2CCC(C)CC2)c2ccc3c(c2)OCO3)c(OC)c1 (configuration not stated),8.82,–
CC(C)(C)c1ccc(-c2noc(CCC(=O)Nc3cccnc3)n2)cc1,–,51.2 nM (active)
Cc1cc(C)c2[nH]c(C(=O)Nc3ccc4c(c3)OCO4)cc2c1,–,204 nM (active)
Cc1cc(C)c2sc(NC(=O)c3ccc(N4C(=O)CCC4=O)cc3)nc2c1,–,102 nM (active)
CCOC(=O)c1sc(NC(=O)c2ccc(S(=O)(=O)N(C)C)cc2)nc1C,–,45.7 nM (active)
CCC(=O)C1CCCN(C(=O)CC(c2ccc3c(c2)OCO3)c2c(O)cc(OC)cc2OC)C1 (configuration not stated),23.3,–
COc1cc(O)c(C(CC(=O)N2CCOCC2)c2ccc(C)cc2)c(OC)c1 (configuration not stated),3.9,–
COc1ccc(C(CC(=O)N2CCCC(C)C2)c2ccc3c(c2)OCO3)c(O)c1 (configuration not stated),13,–
COC(=O)c1ccc(OCC(=O)c2ccc(O)cc2O)cc1,–,363 nM (active)
COc1cc(O)c(C(CC(=O)N2CCc3ccccc32)c2ccc3c(c2)OCO3)c(OC)c1 (configuration not stated),27.4,–
COCC1CCCCN1C(=O)c1cc(COc2ccc3ncccc3c2)on1 (configuration not stated),–,9110 nM (active)
COc1cc(O)c(C(CC(=O)N2CCCC(C(=O)c3ccccc3)C2)c2ccc3c(c2)OCO3)c(OC)c1 (configuration not stated),-19.8,–
COc1cc(OC)c(C(CC(=O)N2CC(C)CC(C)C2)c2ccc3c(c2)OCO3)c(OCC(N)=O)c1 (configuration not stated),15.1,–
CN(C)S(=O)(=O)c1ccc(NC(=O)/C=C/c2ccccc2Cl)cc1,–,1620 nM (active)
COc1ccc(-c2c[n+]3c(n2-c2ccc(C)cc2)CCCCC3)cc1,–,8120 nM (active)
COc1cc(O)c(C(CC(=O)N2CCC(C)CC2)c2ccc3c(c2)OCO3)c(OC)c1 (configuration not stated),26.2,–
